Source: PubChem (Broad Institute)
miR-122 sensor – blocks miR-122 activity in Huh7 sensor cells. hit rate 0.3% among 340,000. Huh7 miR-122 Renilla luciferase sensor, 48 h; neutral wells = 0, positive control = 100. activation (reporter increase), % at 12.5 µM;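 active = mean replicate activation score at least 90 and every replicate individually at or above 90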;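 note: higher luciferase means less miR-122 activity so hits act as miR-122 inhibitors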
PGC1a acetyl inh – modulators of PGC1a acetylation; U2OS PGC1a acetylation, AlphaScreen anti-acetyl-lysine; with virally co-expressed GCN5 acetyltransferase; inhibition, % at 15.6 µM; hit rate 0.17% among 350,000;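 active = every replicate shows inhibition of at least 40%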
PvdQ inh – blocks Pseudomonas aeruginosa PvdQ acylase activity; purified PvdQ acylase, fluorescence plate reader; inhibition, % at 10 µM; hit rate 0.063% among 340,000; in the data active = inhibition above about 30%, passing the limit was not always enough
C2C12 statin – protects C2C12 myotubes from simvastatin toxicity; hit rate 0.78% among 330,000; rescue of ATP level, % at 7.49 µM; ATP luminescence, 48 h; scaled: DMSO 0, geranylgeraniol control 100;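 active = mean ATP rescue above about 67%, or every replicate alone reaching that limit, limit read from the data, passing the limit was not always enough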;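 note: myotubes were challenged with 10 µM simvastatin during compound exposure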
DENV2 CPE – inhibitors of DENV2 cytopathic effect | DENV2-infected cells, cytopathic effect rescue, plate reader | CPE inhibition, % at 9.99 µM | hit rate 1.7% among 350,000 | AID 651640; in the data active = CPE inhibition above about 20%, passing the limit was not always enough; tested in BHK-21 cells
Large screens that a line does not name were inactive; ! = a repeat was not active. A selection: hits, their analogues and other compounds. The true share with any hit is near 2.2%.

CN(C)CC(=O)N[C@H]1CC[C@@H](CCn2cc(C3CC3)nn2)O[C@H]1CO	none (no result: miR-122 sensor, PvdQ inh)
C[C@H](CO)N1C[C@H](C)[C@H](CN(C)C(=O)c2cccc(F)c2)Oc2ncc(-c3ccncc3)cc2C1=O	none (no result: PvdQ inh)
COc1cc(NC(=O)[C@H]2CSCN2C(=O)[C@@H]2CCC(=O)N2)cc(OC)c1OC	none (no result: PGC1a acetyl inh)
CCOC(=O)N1CCN(C(=O)CNC(=O)c2ccc(Cl)cc2Cl)CC1	none
CCNC(=O)C[C@H]1CC[C@@H]2[C@H](COC[C@@H](O)CN2Cc2ccc(Cl)c(Cl)c2)O1	none (no result: PvdQ inh)
CC(C)NC(=O)N1C[C@@H]2[C@H](c3ccccc31)[C@@H](CO)N2C(=O)c1ccccc1	DENV2 CPE 29 (no result: PvdQ inh)
O=C(C1CCOCC1)N1C[C@@H]2[C@H](c3ccccc31)[C@@H](CO)N2C(=O)Cc1ccccc1	none (no result: PvdQ inh)
CCC(CC)C(=O)c1c[nH]c(C(=O)NCC2CCCO2)c1 (centres undefined)	C2C12 statin 106.8 (no result: DENV2 CPE)
CCS(=O)(=O)N1CCC2(CC1)CN(C(=O)c1ccc(F)cc1)[C@@H](CO)c1c2c2ccc(OC)cc2n1C	DENV2 CPE 24 (no result: miR-122 sensor, PvdQ inh, C2C12 statin)
C[C@H](CO)N1C[C@H](C)[C@H](CN(C)Cc2ccncc2)OCCCC[C@H](C)Oc2ccc(NS(=O)(=O)c3ccccc3)cc2C1=O	DENV2 CPE 73 (no result: PvdQ inh, C2C12 statin)
C=CCOC(=O)C(=O)/C=C/c1ccc2c(c1)Cc1ccccc1-2	DENV2 CPE 37!
CCC(=O)Nc1ccc2c(c1)OC[C@H](C)N(C(=O)COC)C[C@H](C)[C@H](OC)CN(C)C2=O	none (no result: miR-122 sensor, PvdQ inh)
CCOC(=O)n1c(=O)n(Cc2c(Cl)cccc2Cl)c2ccccc21	C2C12 statin 175 (no result: DENV2 CPE)
CN(C)CCCNC(=O)C[C@@H]1C=C[C@@H](NC(=O)Cc2cccnc2)[C@@H](CO)O1	none (no result: miR-122 sensor, PGC1a acetyl inh, PvdQ inh, C2C12 statin)
COc1ccc(Br)cc1CNC(=O)Nc1cccs1	miR-122 sensor 106 (no result: PGC1a acetyl inh, DENV2 CPE)
O=C(C1CC1)N1CC[C@@H]2[C@H]1c1cc(Br)ccc1N[C@@H]2CO	DENV2 CPE 36 (no result: PvdQ inh)
O=C(Cc1cccnc1)N1[C@@H](CO)[C@@H]2c3ccccc3NC[C@@H]21	DENV2 CPE 23.5 (no result: PvdQ inh)
O=C(c1ccccn1)N1CC(=O)N2[C@H](CO)[C@@H](c3ccc(C#CCc4ccccc4)cc3)[C@@H]2C1	none (no result: miR-122 sensor, PvdQ inh, C2C12 statin)
COc1ccc2c3c(n(C)c2c1)[C@@H](CO)N(Cc1cc(F)ccc1F)CC31CCN(C(=O)C2CC2)CC1	none (no result: miR-122 sensor, PvdQ inh, C2C12 statin)
CCOC(=O)c1sc2nc(C)nc(NCCc3ccccn3)c2c1C	none (no result: PGC1a acetyl inh, C2C12 statin, DENV2 CPE)
COc1ccc(-c2cnc3c(c2)C(=O)N([C@@H](C)CO)C[C@@H](C)[C@H](CN(C)C(=O)Cc2ccncc2)O3)cc1	none (no result: PvdQ inh)
COc1ccc2c3c([nH]c2c1)[C@H](CO)N(Cc1ccc(Cl)cc1)CC31CCN(Cc2nccs2)CC1	none (no result: miR-122 sensor, PvdQ inh, C2C12 statin)
Cc1noc(C)c1NC(=O)N[C@H]1CC[C@H](CCNC(=O)C2CCC2)O[C@@H]1CO	none (no result: miR-122 sensor, PvdQ inh)
COc1ccc(CN(C)C[C@H]2OCCCC[C@H](C)Oc3ccc(NC(=O)CCCN(C)C)cc3C(=O)N([C@@H](C)CO)C[C@@H]2C)cc1	none (no result: PvdQ inh)
C[C@@H]1CN([C@@H](C)CO)C(=O)c2cccc(NS(=O)(=O)c3cccs3)c2O[C@H]1CN(C)CC1CCCCC1	DENV2 CPE 33.5 (no result: PGC1a acetyl inh, PvdQ inh)
Cc1cc(OCC(=O)NC(Cc2ccc(Cl)cc2)C(=O)O)c2c(C)c(C)c(=O)oc2c1 (centres undefined)	DENV2 CPE 92
COc1cccc(S(=O)(=O)N(C)C[C@H]2Oc3cc(C#CCC(C)C)ccc3S(=O)(=O)N([C@@H](C)CO)C[C@H]2C)c1	DENV2 CPE 44 (no result: PvdQ inh)
COc1ccc2c3c(n(C)c2c1)[C@H](CO)N(C(=O)c1cccnc1)CC31CN(S(C)(=O)=O)C1	none (no result: miR-122 sensor, PvdQ inh, C2C12 statin)
CNC(=O)C[C@H]1CC[C@@H]2[C@@H](COc3ccc(NC(=O)Nc4cc(C)cc(C)c4)cc3C(=O)N2C)O1	none (no result: PvdQ inh)
CCOc1ccc(NC(=O)CN(C)C(=O)c2ccccc2OCc2c(C)noc2C)cc1OCC	DENV2 CPE 24.6 (no result: miR-122 sensor, PGC1a acetyl inh, C2C12 statin)
COc1cccc2cc(-c3csc(CCn4nc(C)cc4C)n3)c(=O)oc12	C2C12 statin 89 (no result: DENV2 CPE)
O=C(c1ccccc1F)N1CC[C@@H]2[C@H]1c1cc(C#Cc3ccccc3)ccc1N[C@@H]2CO	none (no result: PvdQ inh, DENV2 CPE)
Cc1c(C(=O)Nc2ccc(Cl)cn2)oc2ccccc12	C2C12 statin 86 (no result: DENV2 CPE)
COc1ccc(NC(=O)C2CCCN2C(=O)NC2CCCCC2)cc1OC (centres undefined)	none (no result: DENV2 CPE)
O=C(C1CCCC1)N1CCC(CC2CC(c3cccc(Br)c3)=NO2)(C(=O)NCC2CCCCC2)CC1 (centres undefined)	DENV2 CPE 53
CCOC(=O)C1CCN(c2c(NCc3ccc(C(=O)NCCC(C)C)cc3)c(=O)c2=O)CC1	none (no result: DENV2 CPE)
Cc1cc(O)c(C(C)C)cc1N=Nc1ccccc1C(=O)O	miR-122 sensor 190
N#Cc1cn(Cc2ccccc2)c2ccccc12	PvdQ inh 35 (no result: DENV2 CPE)
C[C@@H]1CN([C@@H](C)CO)C(=O)c2cc(NS(=O)(=O)c3ccccc3)ccc2O[C@@H](C)CCCCO[C@H]1CN(C)Cc1ccncc1	none (no result: PvdQ inh, C2C12 statin)
CCN(CC)CC(=O)n1c2c(c3ccccc31)CCCC2	C2C12 statin 124 (no result: DENV2 CPE)
C[C@@H]1CCCCO[C@@H](CN(C)S(=O)(=O)c2ccc(F)cc2)[C@H](C)CN([C@H](C)CO)C(=O)c2cc(NC(=O)Nc3ccc4c(c3)OCO4)ccc2O1	DENV2 CPE 24 (no result: PvdQ inh, C2C12 statin)
C[C@@H]1CN([C@H](C)CO)C(=O)Cc2cc(NS(=O)(=O)c3ccc(F)cc3)ccc2O[C@@H]1CN(C)Cc1ccc2c(c1)OCO2	none (no result: PvdQ inh)
C[C@@H]1CN([C@H](C)CO)C(=O)c2cc(NC(=O)c3ccncc3)ccc2O[C@@H](C)CCCCO[C@H]1CN(C)Cc1ccc(C(F)(F)F)cc1	none (no result: PGC1a acetyl inh, PvdQ inh)
CN(C)CC#Cc1ccc([C@@H]2[C@@H](CO)N3CCCCN(CC4CC4)C[C@@H]23)cc1	none (no result: PvdQ inh, C2C12 statin)
N#C[C@@H]1[C@@H](c2ccc(-c3cncnc3)cc2)[C@H](CO)N1C(=O)C1CCCC1	DENV2 CPE 23 (no result: miR-122 sensor, PvdQ inh)
CCOC(=O)C1=CC[C@H]2c3c(c4ccc(OC)cc4n3C)C(=O)C1N2S(=O)(=O)c1ccc(C)cc1	DENV2 CPE 31
